Screening results (PubChem BioAssay)
ROC1-CUL1 inh – inhibitors of human ROC1-CUL1 ubiquitin ligase activity; in vitro K48 di-Ub FRET, acceptor:donor ratio, 45 min; inhibition, % at 10 µM; 0.6% of 140,000 active; AID 1347404, 2020; in the data active = inhibition above about 25%
Target sequence (P62877 whole entry, looked up): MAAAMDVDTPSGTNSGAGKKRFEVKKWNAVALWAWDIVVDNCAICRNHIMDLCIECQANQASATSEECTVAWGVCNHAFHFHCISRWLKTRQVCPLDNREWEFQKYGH
Target sequence (Q13616 whole entry, looked up): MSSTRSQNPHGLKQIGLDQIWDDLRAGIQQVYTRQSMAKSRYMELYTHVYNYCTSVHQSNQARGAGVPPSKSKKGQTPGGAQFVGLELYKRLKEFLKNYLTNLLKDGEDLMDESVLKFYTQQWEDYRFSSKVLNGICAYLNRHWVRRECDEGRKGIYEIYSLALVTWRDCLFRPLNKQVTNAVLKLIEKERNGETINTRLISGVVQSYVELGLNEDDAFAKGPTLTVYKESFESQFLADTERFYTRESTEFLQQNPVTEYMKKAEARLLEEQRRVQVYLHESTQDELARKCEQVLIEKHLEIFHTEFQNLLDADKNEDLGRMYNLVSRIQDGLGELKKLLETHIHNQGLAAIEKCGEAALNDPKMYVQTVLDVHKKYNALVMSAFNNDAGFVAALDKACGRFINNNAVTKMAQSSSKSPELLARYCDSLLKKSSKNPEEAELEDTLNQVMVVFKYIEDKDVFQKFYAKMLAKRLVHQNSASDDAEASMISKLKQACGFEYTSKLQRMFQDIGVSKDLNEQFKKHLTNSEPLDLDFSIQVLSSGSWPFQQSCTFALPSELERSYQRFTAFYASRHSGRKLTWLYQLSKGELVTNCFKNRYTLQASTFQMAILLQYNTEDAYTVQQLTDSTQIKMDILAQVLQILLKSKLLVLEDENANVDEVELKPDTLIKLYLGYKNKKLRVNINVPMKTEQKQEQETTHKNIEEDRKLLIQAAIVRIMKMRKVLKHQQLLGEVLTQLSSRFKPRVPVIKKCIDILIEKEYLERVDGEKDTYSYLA
Large screens that a line does not name were inactive. Many of the other results were omitted from the sample, so hits are more common in it than they were.

CCOC(=O)C1=C(C(=O)OCC)SC(=C2C(=S)C(C)(C)N(C(=O)COc3cccc4ccccc34)c3c(C)cccc32)S1	none
CCOC(=O)c1c(NC(=O)c2ccc(Cl)c([N+](=O)[O-])c2)sc2c1CCC2	none
CC1=NN(c2ccccc2)C(=O)/C1=C/c1cc(C)n(-c2cccc(C(F)(F)F)c2)c1C	none
CCNC(=O)c1ccc2c(c1)CCN2S(=O)(=O)c1ccccc1	none
Cc1nc(SCC(=O)N2CCCCCC2)c2c3c(sc2n1)CCC3	none
Nc1cccc2c1C(=O)N(c1cccc(F)c1)C2=O	none
N=C1/C(=C/c2cccc(OC(=O)c3cccs3)c2)C(=O)N=C2SC(c3cccs3)=NN12	ROC1-CUL1 inh 94.7
O=C1C2C(c3ccc(Br)cc3)OC3(C(=O)c4ccccc4C3=O)C2C(=O)N1c1ccc(Oc2ccc(Cl)cc2)cc1 (stereo not given)	none
CN=C1CC=C(Br)C=C(C(=O)/C=C/c2ccc(Cl)cc2)C1=O	ROC1-CUL1 inh 63.4
CCCN1C(=O)C(C(=O)NNC(=O)c2ccc(C)cc2)C(=O)c2ccccc21 (stereo not given)	none
CC1(N2CCOCC2)C(=O)c2ccccc2C1=O	none
C=CCn1cc(-c2nc3c(cnn3C(C)CCC)[nH]2)c(C)n1 (stereo not given)	none
O=C(O)c1cc2ccoc2cc(C(=O)O)c1=O	ROC1-CUL1 inh 99.9
CC(=C/C(=O)O)/C=C/c1ccc(Cl)o1	none
CC(C)CC(C(=O)O)N1Cc2ccc(C(=O)O)cc2C1=O (stereo not given)	none
COC(=O)c1cc(NC(=O)Cc2cccs2)cc(C(=O)OC)c1	ROC1-CUL1 inh 56
CC1(C)COC2(NC1=O)c1ccccc1-c1ccccc12	none
CCc1ccc(OC(C)c2nnc(SCC(=O)Nc3nccs3)n2C)cc1 (stereo not given)	none
Cc1ccc(NS(=O)(=O)c2ccc(NC(=O)c3ccc(Cl)cc3Cl)cc2)c(C)c1	none
COC(=O)c1c(C)sc(-c2c(-c3ccc4c(c3)OCCO4)[nH]c3c2c(=O)[nH]c(=O)n3C)c1O	ROC1-CUL1 inh 27
N#C/C(=C\c1ccccc1)S(=O)(=O)c1ccccc1	none
O=C(c1c(F)cccc1Cl)N1CCN(c2ccccc2F)CC1	none
Cc1cccc(CS(=O)(=O)N2CCN(c3ccccc3F)CC2)c1	none
N#CC1=C(c2ccccc2)CC(C(F)(F)F)=NC1=S	none
O=C1C2C(c3ccc(Br)cc3)OC3(C(=O)c4ccccc4C3=O)C2C(=O)N1c1cccc([N+](=O)[O-])c1 (stereo not given)	ROC1-CUL1 inh 59.3
Cc1[nH]c2ccccc2c1C(=S)N1CCOCC1	none
CC/C(=N\NC(=O)c1ccc(Br)o1)c1ccc(Cl)cc1	none
CCOc1c(/C=C2\C(=O)NN(c3ccc(Cl)c(Cl)c3)C2=O)cccc1OC	none
COC(=O)c1cccc2c1N[C@@H](c1ccncc1)[C@H]1CC=C[C@@H]21	none
COC(=O)c1cnn(-c2ccccc2)c1	none
O=C(O)c1cc2cc(Br)ccc2oc1=O	none
O=C(CSc1nc2ccccc2c(=O)[nH]1)c1ccc(O)c(O)c1	ROC1-CUL1 inh 103.2
CC(C)n1cc(CN2CCCC2C(=O)Nc2ccc(-c3cscn3)cc2)cn1 (stereo not given)	none
O=C(Nc1nnc(C(F)(F)F)s1)c1ccc(Cl)cc1	none
CCOc1ccc(S(=O)(=O)Nc2ccc(S(=O)(=O)Nc3cccc4ccccc34)cc2)cc1	none
O=C(Nc1ccc(-c2cccc(F)c2)cc1)C1CCCN(CC2CC2)C1 (stereo not given)	none
CCOC(=O)c1ccc(N=C2S/C(=C/c3c(C)n(C)c4ccccc34)C(=O)N2C)cc1	none
COc1ccc(NS(=O)(=O)c2ccc(Cl)cc2)cc1OC	none
COc1ccc(-c2ccc(C(C)C(=O)O)s2)cc1 (stereo not given)	none
C/C(=N/NC(=O)c1ccc(Br)o1)c1ccc(NC(=O)c2ccccc2Cl)cc1	none
O=C(O)CSc1cccnc1Sc1ccc(Cl)cc1	none
C[C@H](NC(=O)N1CCC(n2cc(CCO)nn2)CC1)c1ccc(Cl)cc1	none
CCOc1ccc(/C(CCCC/C(=N\O)c2ccc(OCC)cc2)=N/O)cc1	none
O=C1CC(CSCc2ccc(Cl)cc2)=NC(=O)N1	none
COC(=O)c1ccc(C(=O)OC)c(NC(=O)Cc2ccc(Br)cc2)c1	none
Cc1ccc2c(c1)CN(Cc1c(C)nc3sccn13)CC(c1ccsc1)O2 (stereo not given)	none
O=C1C(=O)C(C(=O)/C=C/c2cccc(Cl)c2)C=C(Br)C=C1Br (stereo not given)	ROC1-CUL1 inh 87
O=C1NC(=S)NC(=O)C1=Cc1c(OCc2ccc(Br)cc2)ccc2ccccc12	ROC1-CUL1 inh 58
O=C1S/C(=C\c2ccccc2)C(=O)N1Cc1ccc(F)cc1	none
CCc1ccccc1N1C(=O)/C(=C/c2cccn2-c2ccc(Cl)cc2)C(=O)NC1=S	ROC1-CUL1 inh 36
